This note sets out measurements from PubChem BioAssay AID588492 (Sanford-Burnham Center for Chemical Genomics, 2011).

The campaign covered roughly 360,000 compounds. About 2,300 (0.64%) were called active.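 How the source made its calls: active means compounds giving at least 50% protection of heart cells from peroxide-induced death in the single-dose screen, raw or plate-pattern-corrected value; inactive means the rest.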 Only a selection was taken, and actives are over-represented in it overall.

This experiment in a line: cardioprotection against H2O2-induced cell death, primary screen, uHTS, H9c2 cells, ATPLite luminescence (AID 588492).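 Further: 0% = DMSO wells with peroxide and 100% = DMSO wells without peroxide.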 The settings on record: H9c2 cardiomyocytes, H2O2 injury protection, 2 h, at 20 µM, active compounds read high.
As to `CC(=O)c1cccc(-c2cnc3c(NC=O)cc(-c4ccc(N(C)C)cc4)cn23)c1`, the protection from H2O2 cell death is 34.4% (inactive).

Take `O=C(OC1CCOC1=O)c1ccc(-c2nc3ccccc3s2)s1` (stereo not given): the protection from H2O2 cell death is -18.2% (inactive).

In the case of `CCC(=O)Oc1cccc(C(=O)Nc2ccc(-c3nnc(-c4ccco4)o3)cc2)c1`, the protection from H2O2 cell death is 77.3% (active).

As to `O=C(CSCc1ccccc1Cl)NNC(=O)c1ccccc1`, the protection from H2O2 cell death was 1.3% (inactive).

For the compound `O=C1CCC/C=C/C[C@@H](CC(=O)N(CCO)Cc2ccccc2)C(=O)NC[C@H](c2ccccc2)O1`, the protection from H2O2 cell death is 0.5% (inactive).

For the compound `NC(=O)c1ccccc1N=Cc1ccc2ccccc2c1`, the protection from H2O2 cell death is 0.6% (inactive).

With `Cc1ccc(/C=N/NC(=O)CSc2nc3ccccc3o2)cc1`, the protection from H2O2 cell death is -4.4% (inactive).

On to `CCCCC(=O)Nc1cc(C)c2c(=O)oc3ccccc3c2n1`, for which the protection from H2O2 cell death was 77.7% (active).

With `COc1cccc(CNc2nc3cc(-c4csc5ccccc45)sc3c(=O)n2C)c1`, the protection from H2O2 cell death was -3.9% (inactive).

With `O=c1[nH]cnc2c1c(-c1ccccc1)cn2-c1ccc(F)cc1`, the protection from H2O2 cell death was -5.8% (inactive).

For `Cc1cc2c3ccccc3[nH]c(=O)n2n1`, the protection from H2O2 cell death was 2.8% (inactive).

`CC(=O)c1ccc(-c2cnc3c(NC=O)cc(-c4cccc(NS(C)(=O)=O)c4)cn23)cc1`: the protection from H2O2 cell death is 64.4% (active).

Turning to `Nc1nonc1-n1nnc(C(=O)N/N=C/c2cc(Br)ccc2O)c1CSC1=NCCS1`, the protection from H2O2 cell death is 56.9% (active).

As for `Cc1ccc(O)c(/C=N/NC(=O)COc2ccc3c(C)cc(=O)oc3c2)c1`, the protection from H2O2 cell death is 38.5% (inactive).

Consider `COc1ccc(C(=O)CSc2nnc(NC(=O)C3CC(=O)N(c4cccc(OC)c4)C3)s2)cc1` (stereo not given), for which the protection from H2O2 cell death is -1.6% (inactive).

Consider `CCN(CC)C(=O)Cn1cc(S(=O)(=O)CC(=O)NCc2ccc3c(c2)OCO3)c2ccccc21`, for which the protection from H2O2 cell death was 2.8% (inactive).

With `O=C(Cn1[nH]c(=O)c2ccccc2c1=O)Nc1cccc(-c2nnc3n2CCCCC3)c1`, the protection from H2O2 cell death is 23.4% (inactive).

For `O=C(COC(=O)Cn1[nH]c(=O)c2ccccc2c1=O)Nc1c(Cl)cccc1C(F)(F)F`, the protection from H2O2 cell death was 88.6% (active).

For the compound `Cc1cccnc1C(NC(=O)C1CCN(Cc2ccc(Cl)c(Cl)c2)CC1)c1ccc(Cl)cc1` (stereo not given), the protection from H2O2 cell death is 4.5% (inactive).

Turning to `Cc1ccccc1NC(=O)COc1cccc2c1CCNC2=O`, the protection from H2O2 cell death was 70.7% (active).

As for `NC(c1ccccc1)c1csc(NC(=O)Nc2cccc(C(F)(F)F)c2)n1` (stereo not given), the protection from H2O2 cell death was -10.6% (inactive).

As to `CC12CCC(=O)N1C(C(=O)Nc1ccc(F)c(F)c1F)CS2` (stereo not given), the protection from H2O2 cell death is 0.6% (inactive).

With `CCOc1ncccc1C(=O)N(CC)CC(=O)Nc1ccc(NC(C)=O)cc1`, the protection from H2O2 cell death is -4.3% (inactive).

Take `Cc1ccc(S(=O)(=O)N2CCC(C(=O)N[C@@H](C)C(=O)NCCc3ccccc3)CC2)cc1`: the protection from H2O2 cell death was 2% (inactive).

`CCCn1c(SCC(=O)Nc2ccc(C)c(S(=O)(=O)N3CCOCC3)c2)n[nH]c1=O`: the protection from H2O2 cell death was 6.6% (inactive).

For `C=CCn1c(Cn2nnc3ccccc32)nnc1SCC(=O)N/N=C/c1cc(Br)cc(OC)c1O`, the protection from H2O2 cell death is 9.5% (inactive).

Regarding `Nc1nc2cc(Cl)ccc2n1N`, the protection from H2O2 cell death was 1.6% (inactive).

Turning to `Cc1cc(C(=O)N/N=C/c2cc([N+](=O)[O-])cc(C)c2O)n[nH]1`, the protection from H2O2 cell death is 58.2% (active).

For the compound `COc1cc(OC)nc(N/N=C(\c2ccccc2)c2ccncc2)n1`, the protection from H2O2 cell death was -2.9% (inactive).

On to `Cc1cc(NC(=O)C(C)N2C(=O)c3ccccc3S2(=O)=O)no1` (stereo not given), for which the protection from H2O2 cell death was 6.5% (inactive).

With `Cc1ccc(C(=O)OCC(=O)NC2CCCCCCC2)cc1C`, the protection from H2O2 cell death is -0.9% (inactive).

For the compound `CCc1ccc(OCC(=O)NCC(c2ccc(Cl)cc2)N2CCCCC2)cc1` (stereo not given), the protection from H2O2 cell death was 2.7% (inactive).

Regarding `CCOC(=O)CNC(=O)CSc1ccc2nnc(-c3cccnc3)n2n1`, the protection from H2O2 cell death was -2.8% (inactive).

For `S=c1[nH]c2ccccc2c2ccccc12`, the protection from H2O2 cell death was 50.1% (active).

Regarding `Cc1occc1C(=O)N/N=C/c1ccc(-c2cccc([N+](=O)[O-])c2)o1`, the protection from H2O2 cell death is 16.2% (inactive).

With `COc1ccc(-n2cc(-c3ccccc3)c3c(=S)nc[nH]c32)cc1`, the protection from H2O2 cell death is 72.3% (active).

Regarding `O=C(Cn1cnc2ccccc21)Nc1ccccc1-c1ccccc1`, the protection from H2O2 cell death is -5.3% (inactive).

Turning to `O=[N+]([O-])c1ccc2c(c1)C(N1CCOCC1)/C(=C/C1(O)CCCCC1)O2` (stereo not given), the protection from H2O2 cell death is 1.3% (inactive).

Consider `COc1ccc(C(=O)Nc2ccc(C(=O)NCC3CCCO3)cc2)c(OC)c1OC` (stereo not given), for which the protection from H2O2 cell death was 10.2% (inactive).

Turning to `Cn1c2c(c(=O)n(C)c1=O)C1c3ccccc3OCC1C(C)(C)O2` (stereo not given), the protection from H2O2 cell death was 11% (inactive).

Regarding `Cc1nc(N2CCOCC2)c2c(C)c(C(=O)Nc3ccc(C(F)(F)F)cc3)sc2n1`, the protection from H2O2 cell death was -3.8% (inactive).

Regarding `Cc1ccc(/C=N/NC(=O)C2=NNC(c3ccccc3)(c3ccccc3)C2)c(O)c1`, the protection from H2O2 cell death is 60.3% (active).

Consider `COc1cccc(CNC(=O)C2CC(=O)N(C3CCCCCCC3)C2)c1` (stereo not given), for which the protection from H2O2 cell death is -0.1% (inactive).

As to `CCN(CC)CCNc1ccc(Cl)cc1[N+](=O)[O-]`, the protection from H2O2 cell death was 9.1% (inactive).

For the compound `Cc1ccc(-c2ccc(/C=N/NC(=O)CN3CCOCC3)o2)cc1[N+](=O)[O-]`, the protection from H2O2 cell death is 7.6% (inactive).

As to `O=C(CSCc1c(Cl)cccc1Cl)NN1C(=O)c2ccccc2C1=O`, the protection from H2O2 cell death is 5.5% (inactive).

As to `Cc1ccc(CNS(=O)(=O)c2ccc3c(c2)N(C)CCO3)cc1`, the protection from H2O2 cell death is -9.1% (inactive).

Take `O=C(Nc1ccc(Cl)cc1)c1cccc(OC(=S)N2CCOCC2)c1`: the protection from H2O2 cell death was -15.8% (inactive).

Take `O=C(NCCc1ccc(Cl)cc1)c1cccc(N2CCCC2=O)c1`: the protection from H2O2 cell death is -1.2% (inactive).

For the compound `COC(=O)c1ccc(CSc2nnc(N)s2)o1`, the protection from H2O2 cell death was -10.8% (inactive).

In the case of `COc1ccc(-c2nn3c(-c4ccccc4)nnc3s2)cc1OC`, the protection from H2O2 cell death is 63.1% (active).

As to `COc1cc(C(C)=O)ccc1OC(C)C(=O)Nc1ccc(S(=O)(=O)N2CCCC2)cc1` (stereo not given), the protection from H2O2 cell death is 4.6% (inactive).

Consider `CCOC(=O)c1cnc2nc(SCc3ccccc3Cl)[nH]n2c1=O`, for which the protection from H2O2 cell death was -2.4% (inactive).

For the compound `CC1CCN(C(=O)CN(c2ccc(Oc3ccccc3)cc2)S(C)(=O)=O)CC1`, the protection from H2O2 cell death was -13.4% (inactive).

`COC(=O)c1ccc(C(NC(=O)OCc2ccccc2)/C(C)=C/[C@@H](C)C(=O)NCc2ccc(OC)c(OC)c2)cc1` (stereo not given in full): the protection from H2O2 cell death is 52% (active).

On to `COc1ccc(-c2cc(C(=O)N(C)Cc3ccc(OC)c(OC)c3OC)c3ccccc3n2)cc1OC`, for which the protection from H2O2 cell death was 67.1% (active).

As to `O=C(COc1ccccc1)Nc1nonc1NC(=O)COc1ccccc1`, the protection from H2O2 cell death is -3.9% (inactive).

With `COc1ccc(NS(=O)(=O)c2ccc(C)c(C(=O)NCC(c3cccs3)N3CCOCC3)c2)cc1` (stereo not given), the protection from H2O2 cell death was -1.3% (inactive).

Regarding `CCc1ccc(-c2nc(SCC(=O)NC3CCCC3)n[nH]2)cc1`, the protection from H2O2 cell death was -11.6% (inactive).

`COc1cc(NS(=O)(=O)c2ccc3ccccc3c2)c2ncccc2c1`: the protection from H2O2 cell death is 61.8% (active).

Turning to `Cc1cc(C)c2c(n1)sc1c(=O)n(-c3ccccc3)c(=O)[nH]c12`, the protection from H2O2 cell death was 4.5% (inactive).

Turning to `CCOc1cc(N2CCOCC2)c(OCC)cc1NC(=O)COc1cccc2cccnc12`, the protection from H2O2 cell death was 50.1% (active).

Take `CCOc1cc(N2CCOCC2)c(OCC)cc1NC(=O)COC(=O)[C@H](Cc1c[nH]c2ccccc12)NC(C)=O`: the protection from H2O2 cell death was 10.2% (inactive).

For `O=C(CCc1nnc(CCCCc2ccccc2)o1)NC(c1cccnc1)C(F)(F)F` (stereo not given), the protection from H2O2 cell death was 0.8% (inactive).

For the compound `Cc1cc(C)c(-c2csc(NC(=O)CCCc3nc4ccccc4c(=O)[nH]3)n2)c(C)c1`, the protection from H2O2 cell death was -4.2% (inactive).

With `COc1ccc([C@H]2N[C@]3(CCCN(CC4CCCCC4)C3=O)[C@H]3C(=O)N(C)C(=O)[C@@H]23)cc1`, the protection from H2O2 cell death was 5.5% (inactive).

Regarding `COC(=O)NNC(=O)C1CCC(C)CC1` (stereo not given), the protection from H2O2 cell death is -10% (inactive).

For the compound `CO/N=C(/CS(=O)(=O)c1ccc(Br)cc1)c1ccc(OC)cc1`, the protection from H2O2 cell death is -11.9% (inactive).

As for `c1ccc(C(=NNc2nc3ccccc3s2)c2ccccn2)cc1`, the protection from H2O2 cell death is 51.5% (active).

Turning to `O=C(CN1C(=O)C2C3C=CC(C3)C2C1=O)Nc1nc(-c2ccccn2)cs1` (stereo not given), the protection from H2O2 cell death is 51.3% (active).

`CCn1cc(C(=O)N[C@@H](C)C(=O)NCCO)c(=O)c2cc3c(cc21)OCO3`: the protection from H2O2 cell death is 3% (inactive).

In the case of `COc1cccc2sc(NNC(=O)c3nc4ccccc4s3)nc12`, the protection from H2O2 cell death was 53.7% (active).

In the case of `NC(=O)CSC1=Nc2ccccc2C2=NC(CCC(=O)NCc3ccc(F)cc3)C(=O)N12` (stereo not given), the protection from H2O2 cell death was 2.5% (inactive).

Consider `CC(C)c1nnc(NC(=O)C2CC(=O)N(CCc3ccc(F)cc3)C2)s1` (stereo not given), for which the protection from H2O2 cell death was -4.8% (inactive).

For the compound `COc1ccc(-c2nc3n(c2Br)CCC3)cc1`, the protection from H2O2 cell death is -13.5% (inactive).

`Oc1ccccc1C=NC1CCCCC1N=Cc1ccccc1O` (stereo not given): the protection from H2O2 cell death was 7.8% (inactive).

For `Cc1ccc(NS(=O)(=O)c2ccc3c(c2)NC(=O)CO3)cc1`, the protection from H2O2 cell death was -11.5% (inactive).

As to `O=C(CSC1=Nc2ccccc2C2=NC(c3ccccc3)C(=O)N12)NCC1CCCO1` (stereo not given), the protection from H2O2 cell death was 29.7% (inactive).

For the compound `Cc1nnc(C)c2c(C)n(N)c(C)c12`, the protection from H2O2 cell death is 15.4% (inactive).

Take `Cc1ccc(NC(=O)c2sc3nc(N)c(C#N)cc3c2N)cc1`: the protection from H2O2 cell death was -0.8% (inactive).

Consider `COCCNc1nc(-c2ccccc2)nc2c1oc1ccccc12`, for which the protection from H2O2 cell death was 1.8% (inactive).

In the case of `Cc1cc(C)cc(NC(=O)Cn2cnc3c(nnn3Cc3ccc(F)cc3)c2=O)c1`, the protection from H2O2 cell death is 0.7% (inactive).

Turning to `CN(C)S(=O)(=O)c1ccc(NC(=O)COC(=O)c2n[nH]c3ccccc23)cc1`, the protection from H2O2 cell death is -11.7% (inactive).

`COc1ccc(NC(=O)CCS(=O)(=O)c2cc3c(cc2Cl)NC(=O)CO3)cc1OC`: the protection from H2O2 cell death was 7.8% (inactive).

`Cn1nc([N+](=O)[O-])nc1Sc1ccc(C(C)(C)C)cc1`: the protection from H2O2 cell death was -11.1% (inactive).

For `Cc1ccc(Cl)cc1NC(=O)C1CCCN(c2cnccn2)C1` (stereo not given), the protection from H2O2 cell death was 1.6% (inactive).

For the compound `CCCCC(=O)NC(c1ccc(OC)c(OC)c1)c1ccc2cccnc2c1O` (stereo not given), the protection from H2O2 cell death is 36.9% (inactive).

For the compound `CC(C)(C)OC(=O)C[C@@H]1C/C=C\C[C@@H](CC(=O)N(CCO)Cc2ccccc2)C(=O)N[C@H](Cc2ccccc2)COC1=O`, the protection from H2O2 cell death was 14.2% (inactive).

In the case of `CCN(CC)Cc1nc2sc(C)c(C)c2c(=O)[nH]1`, the protection from H2O2 cell death was 12.4% (inactive).

For the compound `COC(=O)c1c(C(=O)OC)c2n(c1C)CCS2`, the protection from H2O2 cell death is -0.3% (inactive).
